# Screens as filed in PubChem.
# Rows were chosen to be rich in hits. Some 3.3% of all compounds tested hit in one or more screens of this group.
# Jurkat NFkB inh = lowers PMA/ionomycin-induced NF-kB signal in Jurkat cells. PMA/ionomycin-induced NF-kB luciferase reporter, luminescence. AID 435003. inhibition, % at 4 µM. 330,000 compounds, 0.53% hits; in the data active means inhibition above about 50%
# SMARCA2 activ = activators of SMARCA2 function; MG213 cells, MMTV-luciferase reporter, dexamethasone, overnight; 370,000 compounds, 1% hits; AID 652017; activation, % at 9.1 µM; in the data active means activation above about 7.8%;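 further: 0% = vehicle wells and 100% = reference activator wells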
# 697 NFkB inh = inhibitors of the PMA/ionomycin-induced NF-kB reporter in 697 B cells. 697 B-cell NF-kB luciferase reporter, 16 h. inhibition, % at 4 µM. 330,000 compounds, 0.33% hits; in the data active means inhibition above about 35%
# Gli-Sufu block = antagonists of Gli-Sufu signaling | 340,000 compounds, 0.74% hits | inhibition, % at 5 µM | Sufu-KO-LIGHT fibroblasts, Gli luciferase reporter luminescence | AID 588413;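 active means inhibition above about 55%, limit read from the data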;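 further: 0% = DMSO-treated cells and 100% = wells with medium but no cells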
# esBAF inh = inhibitors of esBAF chromatin remodeling in mouse ES cells | Bmi1-luciferase knock-in reporter, 24 h; 100% = twice the neutral-well signal | reporter increase, % at 12.5 µM | 350,000 compounds, 2% hits | AID 602393; in the data active means activation above about 40%;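 further: 0% = median of the plate's neutral control wells and 100% = double that signal; a rise in the Bmi1 reporter signal indicates esBAF inhibition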
# * hit, by the source's call; u = inconclusive; x = no result shown.
SMILES,Jurkat NFkB inh,SMARCA2 activ,697 NFkB inh,Gli-Sufu block,esBAF inh
C[C@@H](NC(=O)C[C@H]1C[C@@H]2c3cc(NC(=O)CC4CC4)ccc3O[C@@H]2[C@H](CO)O1)c1ccccc1,x,x,x,x,-1.8
C[C@@H]1CN([C@H](C)CO)C(=O)c2cc(-c3cncnc3)cnc2O[C@@H]1CN(C)C(=O)Cc1ccccn1,x,x,x,x,-1.7
CCSc1ccc(-c2cccc([N+](=O)[O-])c2)nn1,-49.6,0.5,-30.3,-28.2,49.5*
Cn1c(CNc2nc3ccccc3n2C)nc2ccccc21,-36.3,0.2,-21.6,-33.9,68.0*
O=C(Nc1ccc([N+](=O)[O-])cc1)Nc1nc(-c2ccc(Cl)s2)cs1,x,-6.5,x,60.5*,x
CC(C)CCNC(=O)C1CCN(S(=O)(=O)c2ccc3c(c2)CC(C)N3C(=O)C2CC2)CC1 (stereo not drawn),14.5,-1.7,23.9,7.6,-3.2
CO[C@H]1CN(C)C(=O)c2cc(NS(=O)(=O)CC(F)(F)F)ccc2OC[C@H](C)N(Cc2nccs2)C[C@@H]1C,x,x,x,x,-0.5
O=C1/C(=C\c2ccccc2)CCc2c1[nH]c1ccccc21,11.9,2.2,-217.6,-80.8,33.7
O=C(O)CCn1c2ccccc2c2nc3ccccc3nc21,-53.3,-0.6,-75.4,7.8,49.9*
COc1ccc(NC(=S)Nc2cccnc2)c(OC)c1,-0.7,3.3,8.3,0.8,-13.6
CN1CCN(C(=O)C[C@@H]2C[C@H]3c4cc(NC(=O)Cc5ccncc5)ccc4O[C@H]3[C@@H](CO)O2)CC1,x,x,x,x,-3.7
Cc1[nH]c2ccc(C(=O)NC3CCC(C)CC3)cc2c1C (stereo not drawn),-70.2,4.7,-75.8,x,55.9*
COc1ccc(S(=O)(=O)N2CCC(C(=O)Nc3ccc(S(=O)(=O)N4CCCC4)cc3)CC2)cc1OC,-6.9,3.1,-11.0,-7.6,-4.4
Cc1cccc(-c2nc(C#N)c(N3CCCCC3)o2)c1,-31.8,1.6,-39.1,-42.6,50.0*
O=C(C[C@@H]1C[C@@H]2c3cc(NC(=O)c4cccnc4)ccc3O[C@@H]2[C@@H](CO)O1)NCc1ccncc1,x,x,x,x,-0.2
COc1ccc(/C=C/C(=O)Oc2cccc(/C=N/NC(=O)COc3c(C)cccc3C)c2)cc1,2.4,1.9,-93.3,-54.6,45.2*
O=C(Nc1nc(-c2ccc(Cl)s2)cs1)c1cccs1,-32.2,-1.1,-50.2,1.3,69.3*
O=C(NC(=S)Nc1ccc(O)cc1)c1ccccc1Cl,-56.8,2.3,-57.2,-68.6,u
CCc1ccc(/C=C2\SC(=S)N(CCCC(=O)Nc3cc(C)on3)C2=O)cc1,x,-15.3,x,x,-68.7
COc1cccc(OC)c1C(=O)Nc1nc(-c2ccccc2)cs1,-8.1,-0.8,-1.3,-2.6,-2.1
COc1ccc(-c2ccc3n(c2=O)C[C@H]2[C@H](CO)[C@@H](C(=O)N(C)C)N(CC4CCCC4)[C@@H]32)cc1,x,x,x,x,-2.8
O=C(O)c1ccccc1C(=O)N1CCN(c2cccc(Cl)c2)CC1,-4.6,1.2,20.7,3.7,9.0
Cn1c(CSc2nc3ccccc3s2)nc2ccccc21,-65.7,4.7,-93.6,-66.6,49.5*
CN1C(=O)c2cc(NC(=O)C3CCCC3)ccc2OC[C@@H]2O[C@H](CC(=O)O)CC[C@@H]21,x,x,x,x,5.9
O=C(NCc1ccco1)c1cc(-c2ccc(F)cc2)on1,-55.1,4.0,-44.9,-56.0,-0.3
SMILES,Jurkat NFkB inh,SMARCA2 activ,697 NFkB inh,Gli-Sufu block,esBAF inh
O=C(Nc1ccc2c(c1)OCCO2)C1CC(c2ccccc2Cl)=NO1 (stereo not drawn),-34.3,-0.8,-3.6,32.5,60.4*
CCOc1c2ccoc2nc2c(OC)c(OC)ccc12,-44.8,5.1,-40.0,-28.6,21.5
Cc1ccc(Nc2ncc3c(n2)CC(c2ccco2)CC3=O)c(C)c1 (stereo not drawn),4.9,0.2,3.9,-2.7,54.1*
Cc1cc(Cl)c2oc(C(=O)N(C)Cc3ccon3)c(C)c2c1,-123.7,1.3,-140.8,x,71.5*
CC(=O)Nc1cc(F)c2c(c1F)Cc1cc(F)ccc1-2,x,-0.1,x,-53.2,103.5*
COc1ccc(-c2cn(Cc3ccc(C)cc3)nn2)cc1,-81.5,6.5,-75.7,-21.6,79.0*
CCOc1ccc2c(=O)c(Oc3ccccc3OCC)coc2c1,-10.6,-3.4,-11.0,-50.0,64.3*
Cc1ccc(OCC(=O)O/N=C(\N)c2ccncc2)cc1C,-22.9,1.9,-55.1,-28.5,53.5*
CC(=O)Nc1ccc(CN2C(=O)C(CCc3ccccc3)ON=C2c2cnccn2)cc1 (stereo not drawn),x,0.2,x,x,46.6*
CCCN1C[C@H](C)[C@H](OC)CN(C)C(=O)c2cc(NC(=O)C3CC3)ccc2OC[C@@H]1C,x,x,x,x,-0.4
Cc1ccc(-c2noc(/C=C/c3ccccc3)n2)cc1,-26.1,2.9,-44.4,-13.0,45.8*
Cc1cc(N)n2ncc(-c3ccccc3)c2n1,-80.2,5.8,-91.8,-105.1,51.4*
